# Experimental data published in the supplement of paper PMC6555819.
# How the values were obtained:
# Assay in all cases: PBM binding z-score (relative to random genomic background probes); higher = stronger binding; sequences stand for … in GC…GCGATTGACAGCGTAGAATGAAGG
# [1] = system: FXR:RXRa (NR concentration 270 nM, RXRa partner concentration 90 nM)
# Summary of the method: (§1)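 Each nuclear receptor dimer, without ligand, was incubated for 1 h on custom Agilent 4×180K protein-binding microarrays. Binding was detected with antibodies against each partner (one per run), and scanned fluorescence was regression-normalized. The binding z-scores are referenced to random human genomic background probes.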
# [2] = system: LXRa:RXRa (NR concentration 270 nM, RXRa partner concentration 90 nM)
# Summary of the method: as §1
# [3] = system: LXRa homodimer (NR concentration 270 nM)
# Summary of the method: as §1
# [4] = system: LXRb:RXRa (NR concentration 270 nM, RXRa partner concentration 90 nM)
# Summary of the method: as §1
# [5] = system: LXRb homodimer (NR concentration 270 nM)
# Summary of the method: as §1
# [6] = system: PPARa:RXRa (NR concentration 270 nM, RXRa partner concentration 90 nM)
# Summary of the method: as §1
# [7] = system: PPARg:RXRa (NR concentration 180 nM, RXRa partner concentration 90 nM)
# Summary of the method: as §1
# [8] = system: PPARg:RXRa 270nM:90nM, anti-RXR (NR concentration 270 nM, RXRa partner concentration 90 nM)
# Summary of the method: as §1
# [9] = system: PPARg:RXRa 30nM:10nM, anti-RXR (NR concentration 30 nM, RXRa partner concentration 10 nM)
# Summary of the method: as §1
# [10] = system: PPARg:RXRa 90nM:30nM, anti-RXR (NR concentration 90 nM, RXRa partner concentration 30 nM)
# Summary of the method: as §1
Sequence,PBM binding z-score [1],PBM binding z-score [2],PBM binding z-score [3],PBM binding z-score [4],PBM binding z-score [5],PBM binding z-score [6],PBM binding z-score [7],PBM binding z-score [8],PBM binding z-score [9],PBM binding z-score [10]
CCTACTGGGCCAAGGACATTGATCAGTCAAAGCA,-0.284,-0.572,-0.118,-0.778,-0.99,-0.141,0.757,0.967,0.164,0.46
CCAGAGAGGTGAGAAGGTAACTCAGCCTCGATTA,0.595,0.597,-0.207,1.02,-0.739,2.17,0.83,1.36,0.216,0.457
ACTTACGGGCCAACGAGGTTATAGCACGCGTATA,0.283,0.557,-0.119,0.645,-0.0337,1.16,0.891,0.372,0.0261,0.602
TCAGACAGGTGAAGGTAACCCAGGTACGCAGTCG,1.04,1.3,0.143,0.546,-0.122,1.45,0.909,2.04,3.53,2.77
TAGCCTAGGTCAGATCGGGCCAGTATCCGCTATA,2,1.05,-0.375,0.765,-0.472,1.69,0.405,0.707,-0.351,-0.0749
CATCCAAGGTCAAGGTCAGTGAAAGAGACTCGAA,7.77,6.14,2.48,5.1,2.11,6.02,7.17,6.56,3.3,5.45
CCTTACGGGTCACGGACAGGTTATAGCATTTGGA,6.85,5.09,0.422,4.42,0.0189,6.01,6.38,6.56,3.37,5.44
TGAATGAGGTTATAAGAACAGGGAACGTTGCAAA,1.63,1.18,-0.262,1.03,0.118,2.32,1.33,1.6,0.909,1.08
ATCGAAAGGTCCTGAGGTGAGTATACAGAAAGGC,0.12,0.275,-0.698,0.248,-0.388,1.21,0.686,0.415,0.534,1.08
TCTTGTAGTTCAGCAGGTTAAGAAAGCTGGCCAA,0.786,1.15,0.28,0.805,0.146,1.5,-0.802,1.61,2.42,1.86
ATCGAAAGGTCGTGAGGTGAGCATACAGAAAGGC,4.88,3.62,-0.0763,2.89,0.368,4.84,3.58,4.56,1.29,2.96
CATACAGGGTCAGCTAGGCCAGACTAGGGACGGC,4.02,2.77,-0.135,1.97,0.282,4.06,3.31,2.8,0.502,1.8
CAAACTAGGTCAAGAGGTCAAAGCCCGCTTCCCG,7.07,6.28,5.68,5.4,1.5,6.76,10.1,8.55,7.71,8.87
CCTGCTATGTCATGGTCAGCTAATCTACAGTATG,0.128,-0.0634,-0.269,-0.0445,-0.226,-0.318,0.0811,-0.104,0.0801,0.346
GCATATAGGTAATACAGGGTGAAAGTCCGATTGT,0.317,0.746,-0.223,0.369,-0.0682,1.92,1.44,1.47,0.819,0.965
TAGCCTAGGTCATGGGCCAGTATTCCACGCGAAC,4.39,3.5,0.0514,2.3,-0.499,4.12,3.67,3.49,1.17,2.47
CCTACTAGGCCAAAGGTCATTGATTCCAATGCTC,5.07,5.49,4.69,5.36,1.48,6.66,12.3,10.5,11.4,11.8
ATATGTAGGGTACATCCGGGTCATTCAGGCTATG,1.96,2.96,1.43,2.4,1.27,3.89,4.04,3.53,1.46,2.33
TCTGCTAGGTCAACGATGGTTAGCTAATCTGCTA,3.1,2.08,-0.301,1.46,-0.085,3.09,2.34,3.09,1.82,2.54
CGTCCAAGGTCAATGGTAGGTCAGTGAAAGCATT,6.69,5.38,2.66,4.27,0.432,5.14,3.76,4.73,1.28,3.54
GCGTGTAGATCAAGGTTAAGAAAGACTAAGCTAA,0.359,0.939,-0.369,0.539,-0.757,1.28,0.0821,0.373,-0.0969,0.289
ATATGTAGGTTAGCTCGGGTCATTCAGACTAGGC,2.55,4.5,1.52,2.65,0.733,4.08,4.25,3.8,1.34,3.09
CCTATTAGTTGACCAGAAGGGCAACCGAAGCTCG,0.545,0.559,0.36,0.332,0.735,0.431,0.395,0.467,-0.116,0.177
ATCTCTAGGTACCCAAGTTCAGTGAATGCCGAAC,0.332,1.7,3,0.887,1.08,0.625,0.408,0.456,0.321,0.493

Sequence,PBM binding z-score [1],PBM binding z-score [2],PBM binding z-score [3],PBM binding z-score [4],PBM binding z-score [5],PBM binding z-score [6],PBM binding z-score [7],PBM binding z-score [8],PBM binding z-score [9],PBM binding z-score [10]
CCTCGGAGGACAACAGGAGGTCAGAGTTGCCAGA,1.11,2.05,2.59,1.57,-0.486,2.02,0.634,0.674,-0.404,0.264
TAGACTAGGTCAGATCGGGCCAGTATACGCTATA,1.54,0.872,-0.254,0.626,0.289,2.47,3.05,2.82,1.07,2.03
TTCCCAAGGTGAAAGGTCGTTGATGCACGCCTTG,3.69,3.79,0.848,2.97,-0.253,5.44,7.9,7.35,6.2,7.54
GCTAGTTGGTCAGTAATAGGTCACACACCGGTCG,1.19,1.72,1.74,1.77,0.0415,2.79,1.44,2.52,0.756,1.82
GCTGCTAGGTGAACTGATGGTCAGCTAAAGCTCG,-0.0942,-0.291,-0.843,-0.328,-1.56,1.27,0.329,0.967,-0.226,0.635
ATCTCTCGGTAAAGTTCAGTGAAAGATCGATAGA,1.03,1.46,1.39,1.3,1.34,1.6,1.08,2.68,1.12,2.32
CCTGCTAGGTTAATGGTCAGCTAAAGCAGCTCGC,-0.16,0.22,-0.415,0.0198,-0.231,0.798,1.47,3.16,0.835,2.53
TCTTGTAGACCAACAGGAGGTTAAGAAAGATCGA,-0.287,1.22,0.0855,0.717,-0.453,1.15,0.068,1.3,2.69,1.81
TCATATAGGTAAGCAGGTGAAAGTCCGTAAGTTA,0.125,0.178,-0.0439,0.39,-0.523,1.74,2.16,3.14,3.46,3.36
GCTAGCAGGCCACTTGGGTCACTCAATGACGGGC,0.0158,-0.115,-0.748,0.0102,-0.778,0.888,0.483,0.199,-0.326,-0.355
TAGCCTAGGTCATTGGGCCAGTAGAGTACGCATC,3.86,3.33,0.509,2.17,-0.0447,3.92,3.68,3.97,0.744,2.76
CGAACTACGTCATTGACAGGACAGTGAATAGTAA,-0.386,-0.38,-0.195,-0.327,-0.182,-0.47,0.307,-0.251,-0.294,-0.164
CCTAGCAGGCAAGGGTCACTCAAGCATTTCGCTT,2.9,2.67,-0.242,2.45,-0.627,3.8,1.77,3.27,0.737,2.48
ACTAGCACGCCAAGTTTGGGTCACTCAAACAAAG,0.0024,-0.138,-0.715,0.642,-0.337,1.17,-0.0065,-0.00833,-0.577,-0.34
CCTAGCAGGCCACTCTGGGTCACTCAAGGCTTGA,1.22,4.55,0.221,1.91,-0.897,2.33,0.363,0.663,-0.56,0.0943
ATCTCTAGATAAAGATAGTTCAGTGAATGCAAAT,-0.281,0.122,0.343,0.191,0.206,-0.0361,0.872,0.0626,0.338,0.179
TCTTGTAGATTAGCAGGTTAAGAAAGCTGGCCAA,0.383,0.641,0.135,0.57,-0.424,0.897,-0.494,1.4,2.55,2.07
GCTCGGAGCACAAGGTCAGAGCTTTGTCCGTAGA,1.22,1.42,-0.454,0.993,-1.38,2.34,0.273,1.03,-0.387,0.2
CATACAGGGTTAGCTAGGCCAGAGTAGGGACGGC,0.0541,0.22,-0.431,-0.176,-0.302,0.689,0.625,0.647,-0.0439,0.397
ATCGAAAGGTCGAAGGTGAATATACCCACCCGAA,5.04,4.06,0.547,3.42,0.763,5.24,5.61,5.45,2.92,4.71
TTACCAAGGTGAAAGGTCGCTGATGCACGCCTTG,2.82,2.6,-0.188,2.24,-0.623,5.25,8.28,8.53,7.04,9.59
AGAATGAGATTATACGTAGATCAGGGAAGAAAGT,-0.225,-0.715,-0.134,-0.538,-0.345,-0.566,1.09,-0.183,0.419,-0.327
ATCTCTAGGTAACCAAGTTCAGTGTATGCCGAAC,0.4,0.852,0.996,0.524,0.803,1.06,0.577,0.99,0.331,0.721
ATATGTACGTTAGCTGGGGTCATTCAGACTAGGC,3.94,3.99,2.29,4.39,1.42,4.07,1.74,2.27,0.566,1.33
